Some test systems named below: SR leukemia; RPMI-8226 leukemia; OVCAR-8 ovarian; OVCAR-5 ovarian; OVCAR-4 ovarian; SK-OV-3 ovarian; IGROV1 ovarian; OVCAR-3 ovarian; HS 578T breast; NCI/ADR-RES ovarian.
What all share (assay): NCI-60 one-dose screen, 48 h (100 = growth as untreated, 0 = no growth, -100 = all killed)
Common to all, as to settings: 10 µM unless noted

About 83,000 compounds went through this panel and 20% of them were active in at least one assay; those are over-represented in the sample as a whole.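 Plates (96-well) were seeded with cells, treated with compound at one concentration, and incubated for 48 hours before percent growth was determined.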 A number with no mark means an inactive call. Active and inactive are the calls of the source. The calls were made as follows: active = growth percent below 10; inactive = the rest.

On to `CC(C)N1CN2C(=S)NC3C2N(C1)C(=S)N3C` (stereo not given), for which the growth in the assay on SR leukemia was 88.6%; with RPMI-8226 leukemia it was 91.7%; with OVCAR-8 ovarian, 102%; in the assay with OVCAR-5 ovarian it was 107%; in the assay on OVCAR-4 ovarian, 117%; with SK-OV-3 ovarian, 109%. In addition, the growth with IGROV1 ovarian is 103%; in the assay on OVCAR-3 ovarian, 103%; in the assay on HS 578T breast, 95.6%; with NCI/ADR-RES ovarian, 106%.
Consider `COc1cc(-c2nc(SCCC(C)C)nc(Nc3ccccc3Cl)c2C#N)cc(OC)c1OC`, for which the growth with SR leukemia is 102%; in the assay on RPMI-8226 leukemia, 101%; in the assay on OVCAR-8 ovarian it was 101%; in the assay with OVCAR-5 ovarian it was 89.7%; in the assay with OVCAR-4 ovarian it was 90.2%; in the assay with SK-OV-3 ovarian, 120%. Besides, the growth in the assay with IGROV1 ovarian was 91.6%; in the assay with OVCAR-3 ovarian, 105%; with HS 578T breast, 95.6%; in the assay with NCI/ADR-RES ovarian, 101%.
In the case of `Cc1nnc(NC(=O)c2nc(S(=O)(=O)Cc3ccc(F)cc3)ncc2Cl)s1`, the growth is 1.43% (active) in the assay with SR leukemia; 37% in the assay with RPMI-8226 leukemia; 56.4% with OVCAR-8 ovarian; 85.6% with OVCAR-5 ovarian; 101% in the assay on OVCAR-4 ovarian; 101% with SK-OV-3 ovarian. Moreover, the growth was 91.1% in the assay on IGROV1 ovarian, 21.8% with OVCAR-3 ovarian, 93.1% with HS 578T breast and 93% with NCI/ADR-RES ovarian.
For the molecule `O=C(CCc1nnc(Cn2cnc3nc[nH]c3c2=O)o1)c1nc2ncccc2[nH]1`, the growth in the assay on SR leukemia was 100%; in the assay with RPMI-8226 leukemia, 99.6%; in the assay on OVCAR-8 ovarian it was 100%; with OVCAR-5 ovarian, 100%; in the assay on OVCAR-4 ovarian, 99.4%; in the assay with SK-OV-3 ovarian, 107%. Also, the growth with IGROV1 ovarian was 102%; in the assay on OVCAR-3 ovarian, 104%; with HS 578T breast, 93.2%; in the assay on NCI/ADR-RES ovarian, 100%.
`CCN(CC)CCSc1nc(-c2ccccc2)c(C#N)c(=O)[nH]1`: the growth is 92.3% in the assay on SR leukemia; 119% with RPMI-8226 leukemia; 111% in the assay with OVCAR-8 ovarian; 108% in the assay with OVCAR-5 ovarian; 154% with OVCAR-4 ovarian; 90.8% in the assay with SK-OV-3 ovarian. Also, the growth was 117% in the assay on IGROV1 ovarian, 116% in the assay with OVCAR-3 ovarian, 63.5% with HS 578T breast and 58% with NCI/ADR-RES ovarian.
For `O=CC1(C2(C=O)c3ccccc3-c3ccccc32)c2ccccc2-c2ccccc21`, the growth with SR leukemia is -32.3% (active); in the assay with RPMI-8226 leukemia it was -24% (active); in the assay on OVCAR-8 ovarian, -49.9% (active); in the assay with OVCAR-5 ovarian, -40.9% (active); in the assay with OVCAR-4 ovarian it was -76.4% (active); with SK-OV-3 ovarian, -65% (active). Moreover, the growth in the assay with IGROV1 ovarian is -76.4% (active); in the assay on OVCAR-3 ovarian, -74.7% (active); with HS 578T breast, -4.62% (active); with NCI/ADR-RES ovarian, -14% (active).
`O=C(CI)NC1Oc2ccccc2-c2oc(=O)c(-c3ccccc3)cc21` (stereo not given): the growth with SR leukemia was -33.5% (active); in the assay with RPMI-8226 leukemia, -49.4% (active); in the assay with OVCAR-8 ovarian, -27.9% (active); in the assay on OVCAR-5 ovarian it was 12.8%; in the assay on OVCAR-4 ovarian it was -40.3% (active); in the assay on SK-OV-3 ovarian, 103%. Besides, the growth in the assay with IGROV1 ovarian was -59% (active); in the assay on OVCAR-3 ovarian, -95.1% (active); in the assay with HS 578T breast it was 44.3%; with NCI/ADR-RES ovarian, 36.7%.
Take `Cc1ccccc1NC(=O)c1sc2nc(C)c(C(=O)/C=C/c3ccccc3)cc2c1N`: the growth with SR leukemia is 24.4%; with RPMI-8226 leukemia it was -24.7% (active); in the assay with OVCAR-8 ovarian, 6.75% (active); in the assay on OVCAR-5 ovarian, 20.8%; in the assay with OVCAR-4 ovarian, 51.3%; in the assay on SK-OV-3 ovarian, 82%. The growth in the assay with IGROV1 ovarian is 10.3%; in the assay with OVCAR-3 ovarian it was -5.72% (active); with HS 578T breast it was 10% (active); in the assay with NCI/ADR-RES ovarian it was 1.11% (active).
Consider `Nc1ncnc2c1N=C(c1ccc3c(c1)OCO3)CC(c1cccc(Nc3ccnc4cc(Cl)ccc34)c1)N2` (stereo not given), for which the growth in the assay on SR leukemia is 3.03% (active); in the assay with RPMI-8226 leukemia, -24% (active); with OVCAR-8 ovarian, 51.1%; in the assay with OVCAR-5 ovarian, 97%; in the assay on OVCAR-4 ovarian, 60.7%; in the assay on SK-OV-3 ovarian, 79.2%. The growth in the assay with IGROV1 ovarian is 59.4%; in the assay on OVCAR-3 ovarian, 67.7%; in the assay with HS 578T breast, 87.1%; in the assay on NCI/ADR-RES ovarian it was 56.8%.
For `CCCC(O)Cn1ncc(C(=O)OCC)c1NC(=O)NCc1ccccc1F` (stereo not given), the growth is 93.5% with SR leukemia; 67.4% in the assay with RPMI-8226 leukemia; 89.9% with OVCAR-8 ovarian; 108% with OVCAR-5 ovarian; 87.1% with OVCAR-4 ovarian; 102% with SK-OV-3 ovarian. Further, the growth in the assay with IGROV1 ovarian is 92.9%; in the assay on OVCAR-3 ovarian it was 91.1%; with HS 578T breast, 102%; in the assay on NCI/ADR-RES ovarian, 92.6%.
As to `CN1C(=O)/C(=C/c2ccc(C(=O)Nc3ncc(Cc4ccc(Cl)cc4)s3)cc2)SC1=S`, the growth was 43.2% in the assay on SR leukemia; 61.3% with RPMI-8226 leukemia; 60.4% with OVCAR-8 ovarian; 58.1% in the assay on OVCAR-5 ovarian; 54.9% with OVCAR-4 ovarian; 58% in the assay on SK-OV-3 ovarian. The growth with IGROV1 ovarian is 44.4%; in the assay with OVCAR-3 ovarian, 27.2%; in the assay on HS 578T breast it was 42%; in the assay on NCI/ADR-RES ovarian it was 37.5%.
For `Cc1ccccc1Cn1cnc2ccc(-c3cc(NC(=O)c4ccc(NC5CCN(C)CC5)cc4)n[nH]3)cc21`, the growth was 52.9% in the assay on SR leukemia; 77.1% in the assay with RPMI-8226 leukemia; 104% in the assay on OVCAR-8 ovarian; 69.9% with OVCAR-5 ovarian; 62.5% in the assay on OVCAR-4 ovarian; 75.7% in the assay with SK-OV-3 ovarian. For the same molecule, the growth in the assay with IGROV1 ovarian was 26.5%; with OVCAR-3 ovarian, 99.8%; in the assay on HS 578T breast, 2.06% (active); in the assay on NCI/ADR-RES ovarian it was 104%.
`COc1cc2oc(-c3cccc(NC(=O)c4cccc(Br)c4)c3)cc(=O)c2c(OC)c1OC`: the growth with SR leukemia was 43.2%; with RPMI-8226 leukemia, 25.5%; in the assay with OVCAR-8 ovarian, 34.8%; with OVCAR-5 ovarian it was 87.7%; in the assay on OVCAR-4 ovarian it was 58.7%; in the assay with SK-OV-3 ovarian, 92.5%. The growth was 58.8% in the assay on IGROV1 ovarian, 66.5% with OVCAR-3 ovarian, 47.1% in the assay on HS 578T breast and 53.1% in the assay on NCI/ADR-RES ovarian.

The values above are taken from PubChem BioAssay (NCI).
